Data from PubChem BioAssay.
Active and inactive are the calls of the source.

What was measured:
[1] = system: Plasmodium falciparum Sir2 (PF13_0152, Sir2A); test: pfSir2 binders on small-molecule microarrays, primary screen, biochemical, small-molecule microarray, 635 nm fluorescence (AID 1098); conditions: small-molecule microarray binding, fluorescence 635 nm; higher = more signal;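 note: score merges spot fluorescence intensity with its signal-to-noise ratio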
[2] = small-molecule microarray binders of probe aDKK1, primary screen, biochemical, biotinylated probe, 635/667 nm fluorescence (AID 1099); conditions: higher = more signal;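 note: score merges 667nm spot fluorescence with signal to noise across triplicate slides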
[3] = small-molecule microarray binders of probe aCHRDL2, primary screen, biochemical, biotinylated probe, 635/667 nm fluorescence (AID 1100); conditions: higher = more signal
[4] = splicing luciferase reporter signal modulators, primary screen, spliceosome inhibition project, cell-based, HEK293, splice +/- reporter (AID 1101); conditions: luminescence, 24 h, higher = more signal, called active from +8 up or from −8 down;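 note: HEK293 cells carrying a splicing-competent luciferase reporter gene; test concentration not given here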
[5] = molecular target: Fibroblast growth factor 10 (Homo sapiens) (UniProt O15520); test: FGF10 binders on small-molecule microarrays, primary screen, biochemical, small-molecule microarray, 635 nm fluorescence (AID 1102); conditions: FGF10 binding, fluorescence 635 nm, higher = more signal
Fibroblast growth factor 10 (Homo sapiens), sequence (O15520 whole entry, looked up): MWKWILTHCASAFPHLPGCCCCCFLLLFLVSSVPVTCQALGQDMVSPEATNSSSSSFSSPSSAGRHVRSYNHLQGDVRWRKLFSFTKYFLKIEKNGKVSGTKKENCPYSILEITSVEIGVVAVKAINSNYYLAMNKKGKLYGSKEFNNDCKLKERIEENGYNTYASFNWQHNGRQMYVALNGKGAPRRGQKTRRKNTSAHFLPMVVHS

[6] = system: glycogen synthase kinase-3 (GSK3A per assay name; protocol says GSK3B); test: GSK3 binders on small-molecule microarrays, primary screen, biochemical, small-molecule microarray, 635 nm fluorescence, GSK3A (AID 1103); conditions: small-molecule microarray binding, fluorescence 635 nm; higher = more signal; note: the record names both GSK3A and GSK3B
[7] = molecular target: Epidermal growth factor receptor (Homo sapiens) (UniProt P00533); test: EGFR binders on small-molecule microarrays, primary screen, biochemical, small-molecule microarray, 635 nm fluorescence (AID 1104); conditions: EGFR binding, higher = more signal;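 note: score merges 667 nm emission intensity with spot signal to noise over triplicate slides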
Epidermal growth factor receptor (Homo sapiens), sequence (P00533 whole entry, looked up): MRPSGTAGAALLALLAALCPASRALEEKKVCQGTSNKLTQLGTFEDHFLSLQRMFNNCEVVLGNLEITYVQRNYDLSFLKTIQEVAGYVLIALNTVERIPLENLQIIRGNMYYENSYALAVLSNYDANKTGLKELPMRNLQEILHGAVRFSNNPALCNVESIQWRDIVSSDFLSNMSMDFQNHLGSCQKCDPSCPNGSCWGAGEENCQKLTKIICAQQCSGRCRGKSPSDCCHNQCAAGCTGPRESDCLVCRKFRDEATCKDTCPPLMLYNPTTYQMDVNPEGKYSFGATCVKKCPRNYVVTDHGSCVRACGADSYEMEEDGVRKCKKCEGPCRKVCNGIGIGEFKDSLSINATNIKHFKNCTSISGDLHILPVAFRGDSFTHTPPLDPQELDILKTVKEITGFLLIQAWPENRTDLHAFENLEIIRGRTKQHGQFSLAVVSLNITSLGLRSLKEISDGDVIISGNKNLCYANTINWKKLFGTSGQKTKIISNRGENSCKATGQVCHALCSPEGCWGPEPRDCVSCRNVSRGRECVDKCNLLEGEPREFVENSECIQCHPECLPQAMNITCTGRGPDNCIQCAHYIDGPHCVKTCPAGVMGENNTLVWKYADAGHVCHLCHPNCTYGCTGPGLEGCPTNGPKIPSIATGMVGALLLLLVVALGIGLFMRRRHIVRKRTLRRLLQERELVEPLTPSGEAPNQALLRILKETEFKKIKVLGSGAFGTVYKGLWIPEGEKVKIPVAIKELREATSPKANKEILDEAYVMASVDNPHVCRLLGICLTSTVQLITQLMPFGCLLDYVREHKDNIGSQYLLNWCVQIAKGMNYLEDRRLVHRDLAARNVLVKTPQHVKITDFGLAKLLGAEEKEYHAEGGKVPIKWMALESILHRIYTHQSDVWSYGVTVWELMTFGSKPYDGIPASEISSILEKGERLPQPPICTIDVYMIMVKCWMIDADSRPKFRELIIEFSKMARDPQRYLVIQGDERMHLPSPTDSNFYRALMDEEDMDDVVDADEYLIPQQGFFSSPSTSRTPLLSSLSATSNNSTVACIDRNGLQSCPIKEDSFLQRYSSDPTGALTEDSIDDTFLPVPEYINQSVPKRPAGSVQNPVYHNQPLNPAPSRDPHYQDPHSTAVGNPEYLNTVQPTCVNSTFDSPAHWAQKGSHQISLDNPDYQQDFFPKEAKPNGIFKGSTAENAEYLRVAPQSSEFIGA

[8] = molecular target: Follistatin-related protein 3 (Homo sapiens) (UniProt O95633); test: FSTL3 binders on small-molecule microarrays, primary screen, biochemical, small-molecule microarray, 635 nm fluorescence (AID 1105); conditions: FSTL3 binding, higher = more signal;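 note: score merges emission near 667 nm and signal to noise per printed spot across three slides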
Follistatin-related protein 3 (Homo sapiens), sequence (O95633 whole entry, looked up): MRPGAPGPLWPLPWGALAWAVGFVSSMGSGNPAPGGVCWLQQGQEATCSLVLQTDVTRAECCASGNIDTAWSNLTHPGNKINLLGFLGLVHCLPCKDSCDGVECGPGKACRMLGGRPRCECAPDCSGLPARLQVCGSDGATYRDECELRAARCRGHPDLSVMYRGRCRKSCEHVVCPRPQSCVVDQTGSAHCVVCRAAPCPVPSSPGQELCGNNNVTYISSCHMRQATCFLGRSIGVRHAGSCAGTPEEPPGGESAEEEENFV

[9] = molecular target: Dickkopf-related protein 1 (Homo sapiens) (UniProt O94907); test: DKK1 binders on small-molecule microarrays, primary screen, biochemical, small-molecule microarray, 635 nm fluorescence scan (AID 1106); conditions: DKK1 binding, higher = more signal;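 note: score merges emission near 667 nm with signal to noise over three replicate slides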
Dickkopf-related protein 1 (Homo sapiens), sequence (O94907 whole entry, looked up): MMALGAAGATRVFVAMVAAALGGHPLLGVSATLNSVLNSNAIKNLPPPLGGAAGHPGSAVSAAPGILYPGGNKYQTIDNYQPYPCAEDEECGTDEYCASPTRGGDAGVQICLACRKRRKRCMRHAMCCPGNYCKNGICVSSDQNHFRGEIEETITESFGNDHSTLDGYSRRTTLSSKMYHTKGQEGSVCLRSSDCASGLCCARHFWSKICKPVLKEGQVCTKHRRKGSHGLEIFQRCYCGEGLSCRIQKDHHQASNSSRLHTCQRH

[10] = system: Inhibin beta A chain (activin A); test: INHBA (activin A) binders on microarrays, primary screen, biochemical, small-molecule microarray, 635 nm fluorescence scan (AID 1107); conditions: small-molecule microarray binding, higher = more signal;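 note: mouse activin A protein probed at 4.33 µg/mL on printed slides; score merges bound-protein fluorescence near 667 nm with spot signal-to-noise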
[11] = system: Human papillomavirus type 1a protein E7 (residues 44-93); test: HPV1a E7 fragment binders on microarrays, primary screen, biochemical, small-molecule microarray, residues 44-93, 635 nm fluorescence (AID 1108); conditions: small-molecule microarray binding, fluorescence 635 nm; higher = more signal;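 note: E7 fragment applied at 1 µg/mL in TBST for 1 h at 4 C; score combines spot fluorescence with its signal to noise ratio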
[12] = modulators of HCV replicon luciferase signal, primary screen, HCV replication inhibitor project, Huh7 cells, luciferase reporter (AID 1109); conditions: 48 h, higher = more signal;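 note: huh7 hepatoma cells harbouring a luciferase neomycin HCV replicon reporter; luciferase luminescence as measure of HCV replicon replication; test concentration not given here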
[13] = molecular target: Left-right determination factor 2 (Homo sapiens) (UniProt O00292); test: LEFTY2 binders on small-molecule microarrays, primary screen, biochemical, small-molecule microarray, 635 nm fluorescence scan (AID 1110); conditions: LEFTY2 binding, higher = more signal
Left-right determination factor 2 (Homo sapiens), sequence (O00292 whole entry, looked up): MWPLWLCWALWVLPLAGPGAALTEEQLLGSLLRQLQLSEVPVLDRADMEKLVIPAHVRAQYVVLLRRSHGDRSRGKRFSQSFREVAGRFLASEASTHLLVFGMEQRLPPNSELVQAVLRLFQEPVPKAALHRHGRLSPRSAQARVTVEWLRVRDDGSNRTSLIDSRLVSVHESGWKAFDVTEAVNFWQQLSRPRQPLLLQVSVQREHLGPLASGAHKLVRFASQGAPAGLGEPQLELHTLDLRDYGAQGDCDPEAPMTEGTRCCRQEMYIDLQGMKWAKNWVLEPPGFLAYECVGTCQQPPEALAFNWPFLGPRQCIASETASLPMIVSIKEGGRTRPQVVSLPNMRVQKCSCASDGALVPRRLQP

[14] = molecular target: Calmodulin-1 (Homo sapiens) (UniProt P0DP23); test: CALM1 binders on microarrays, EGTA buffer, profiling panel, biochemical, small-molecule microarray, Cy5-labelled CALM1 (AID 1111); conditions: Cy5-CALM1 binding fluorescence, higher = more signal;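 note: labelled calmodulin applied in Tris saline Tween buffer holding calcium plus EGTA and DTT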
[15] = molecular target: Calmodulin-1 (Homo sapiens) (UniProt P0DP23); test: calcium-bound CALM1 binders on microarrays, profiling panel, artefact control for SMM control-protein annotation, biochemical, small-molecule microarray, Cy5-labelled CALM1, plus calcium (AID 1112); conditions: Cy5-CALM1 binding fluorescence, higher = more signal;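 note: score merges spot fluorescence with signal to noise from triplicate slides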
[16] = small-molecule microarray binders of probe aWnt5a, primary screen, biochemical, biotinylated probe, 635/667 nm fluorescence (AID 1113); conditions: higher = more signal;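 note: score merges 667 nm fluorescence intensity with signal-to-noise per printed feature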
[17] = small-molecule microarray binders of probe aShh, primary screen, biochemical, biotinylated probe, 635/667 nm fluorescence (AID 1114); conditions: higher = more signal;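 note: probe is biotin-labelled aShh protein from a stem cell growth factor screen; measures binding of labelled protein to compounds printed on the slide; score merges feature fluorescence at 667 nm with signal-to-noise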
[18] = small-molecule microarray binders of probe aNog, primary screen, biochemical, biotinylated probe, 635/667 nm fluorescence (AID 1115); conditions: higher = more signal;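 note: probe is biotinylated aNog protein used at 0.15 µg/mL for 1 h at 4 C; z-score combines 667 nm fluorescence of each spot with its signal to noise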
[19] = molecular target: Torsin-1A-interacting protein 1 (Homo sapiens) (UniProt Q5JTV8); test: LAP1 binders from COS7 cell lysate, primary screen, small-molecule microarray, 635/667 nm fluorescence (AID 1116); conditions: COS7-hLAP1 lysate binding, 635 nm fluorescence, higher = more signal
Torsin-1A-interacting protein 1 (Homo sapiens), sequence (Q5JTV8 whole entry, looked up): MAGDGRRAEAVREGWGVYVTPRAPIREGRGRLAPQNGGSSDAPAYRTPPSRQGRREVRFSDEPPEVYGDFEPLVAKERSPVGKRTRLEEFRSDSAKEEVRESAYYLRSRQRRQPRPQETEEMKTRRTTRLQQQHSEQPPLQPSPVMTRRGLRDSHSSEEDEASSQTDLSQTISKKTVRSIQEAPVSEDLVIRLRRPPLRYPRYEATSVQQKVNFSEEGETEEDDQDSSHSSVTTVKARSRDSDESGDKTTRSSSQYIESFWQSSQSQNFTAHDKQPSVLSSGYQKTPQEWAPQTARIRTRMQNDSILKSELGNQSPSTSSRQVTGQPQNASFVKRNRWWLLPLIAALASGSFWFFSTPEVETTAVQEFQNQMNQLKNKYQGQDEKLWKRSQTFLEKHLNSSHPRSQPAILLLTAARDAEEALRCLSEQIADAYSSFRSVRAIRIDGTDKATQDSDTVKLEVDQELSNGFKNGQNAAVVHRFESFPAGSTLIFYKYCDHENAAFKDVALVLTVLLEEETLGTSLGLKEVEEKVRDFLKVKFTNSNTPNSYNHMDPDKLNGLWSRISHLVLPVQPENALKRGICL

[20] = molecular target: Alpha-bungarotoxin (Bungarus multicinctus) (UniProt P60615); test: alpha-bungarotoxin binders on microarray, profiling panel, artefact control for SMM control protein annotation, biochemical, small-molecule microarray, Alexa647 label, 635/667 nm fluorescence (AID 1117); conditions: alpha-BTX-A647 binding fluorescence, higher = more signal
Alpha-bungarotoxin (Bungarus multicinctus), sequence (P60615 whole entry, looked up): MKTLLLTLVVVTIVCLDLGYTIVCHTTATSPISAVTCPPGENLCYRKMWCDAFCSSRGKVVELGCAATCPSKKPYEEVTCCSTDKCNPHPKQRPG

Row | SMILES | composite z-score [1] | composite z-score [2] | composite z-score [3] | z-score [4] | composite z-score [5] | composite z-score [6] | composite z-score [7] | composite z-score [8] | composite z-score [9] | composite z-score [10] | composite z-score [11] | z-score [12] | composite z-score [13] | composite z-score [14] | composite z-score [15] | composite z-score [16] | composite z-score [17] | composite z-score [18] | composite z-score [19] | composite z-score [20]
1 | COCCCNC(=O)[C@@]1(C)c2ccccc2C(=O)N(c2ccc(C)cn2)[C@H]1c1ccc(CO)cc1 | 0.963 | -0.748 | -0.75 | 0.532 (inactive) | -1.15 | -0.799 | -0.626 | -0.551 | -0.813 | 0.534 | -0.588 | -0.0063 | -0.877 | -0.949 | -1.12 | -0.172 | 0.283 | -0.911 | 1.69 | -1.65
2 | COc1ccc([Si](C)(C)[C@@H]2[C@@H](CC(=O)N(CCO)Cc3ccccc3)O[C@]3(C(=O)N(C)c4c(Br)cc(C)cc43)[C@H]2C)cc1 | 0.717 | -0.298 | -0.237 | -1.92 (inactive) | 1.1 | -0.27 | 0.729 | 1.09 | 0.834 | 1.02 | 1.26 | -4.3 | 0.661 | -0.87 | -1.13 | 0.168 | -0.399 | -0.406 | 0.13 | 0.0978
3 | COCCCNC(=O)[C@@]1(Cc2ccccc2I)c2ccccc2C(=O)N(Cc2ccccc2Cl)[C@H]1c1ccc(CO)cc1 | 0.506 | 0.0418 | -0.261 | -0.964 (inactive) | -0.0568 | 0.575 | -0.0316 | 0.3 | 0.186 | 0.712 | 1.16 | -1.36 | 0.365 | 1.32 | 0.101 | 0.0101 | -0.154 | -0.364 | 0.164 | 0.752
4 | CC(C)(C)OC(=O)CC[C@]1(C(=O)N2CCCCC2)N=C(c2ccc(OCCCO)cc2)O[C@H]1c1ccccc1CN=[N+]=[N-] | 1.68 | 0.978 | 0.92 | -3.65 (inactive) | 1.42 | 1.3 | 0.604 | 1.41 | 0.414 | 1.21 | 0.804 | -2.03 | 0.888 | 0.958 | 0.566 | 0.0044 | 0.439 | 0.659 | 2.52 | 0.12
5 | CN(C)C(=O)[C@@]1(Cc2ccccc2N=[N+]=[N-])N=C(c2ccc(OCCCO)cc2)O[C@H]1c1ccccc1N=[N+]=[N-] | 0.974 | 1.19 | 0.7 | -0.167 (inactive) | 0.817 | 1.29 | 0.284 | 0.347 | 0.0393 | 1.28 | 1.41 | -2.28 | -0.121 | 1.43 | 0.859 | -0.0403 | 0.108 | 0.566 | 1.29 | 1.6
6 | COCCOC(=O)N1C(=O)[C@@]2(c3cc(C#CC4(O)CCCCCC4)ccc31)[C@H](C(=O)NC[C@H](O)c1ccccc1)[C@H]1C(=O)O[C@H](c3ccccc3)[C@H](c3ccccc3)N1[C@@H]2c1ccc(OCCO)cc1 | 0.971 | -0.0726 | -0.0689 | -1.15 (inactive) | 0.68 | 0.673 | 0.429 | 0.834 | 0.348 | 0.193 | 1.38 | -1.73 | 0.358 | 0.7 | 0.383 | -0.282 | -0.638 | 0.14 | 0.394 | 0.598
7 | C=CCOc1ccc([C@@H]2CC=C(C(=O)OCC)[C@H](c3cccc(Br)c3)N2S(=O)(=O)c2ccc(C)cc2)cc1 | 0.251 | 0.735 | 1.04 | -0.776 (inactive) | 0.248 | -1.11 | -0.0936 | 0.167 | 0.644 | 1.46 | -1.07 | -1.12 | 0.179 | 1.95 | 0.943 | -0.0944 | -0.107 | -0.54 | 0.644 | 1.2
8 | NC(=O)[C@H]1[C@@H]2C(=O)O[C@@H](c3ccccc3)[C@@H](c3ccccc3)N2[C@@H](c2ccc(O)cc2)[C@]12C(=O)Nc1ccc(C#CC3(O)CCCCCC3)cc12 | 1.37 | 0.156 | 0.0715 | -1.32 (inactive) | 1.36 | 1.31 | 0.53 | 1.42 | 0.573 | 0.593 | 1.45 | -2.61 | 0.6 | 0.861 | -0.227 | -0.12 | 0.534 | -0.327 | 1.49 | 1.49
9 | CCOC(=O)C1=CCC(c2cccc(Cl)c2)O1 (stereo not given) | 0.355 | 0.14 | -0.0411 | -1.29 (inactive) | 0.235 | 0.0617 | -0.62 | -0.275 | -0.504 | 0.154 | 0.377 | -1.74 | 0.005 | -0.314 | -0.571 | -0.0492 | 0.0796 | 0.59 | 0.291 | -0.383
10 | CCOc1cc(C(O)C2C=CC3C(=O)NC(=O)C3N2Nc2ccccn2)ccc1O (stereo not given) | 0.38 | -0.0596 | -0.0156 | 1.12 (inactive) | 0.592 | 0.156 | 0.28 | 0.189 | 0.107 | 0.925 | -0.357 | 0.294 | 0.205 | 0.384 | -0.108 | -0.198 | -0.117 | 0.0258 | 0.229 | 0.297
11 | O=C(O)[C@]1(CCS(=O)(=O)c2ccccc2)N=C(c2ccc(OCCCO)cc2)O[C@@H]1c1ccccc1 | 0.74 | 1.21 | 1.04 | 0.149 (inactive) | 0.216 | 0.439 | -0.422 | -0.564 | -0.402 | 0.849 | 0.0626 | -0.0254 | -0.004 | 0.737 | 0.4 | 0.0216 | -0.0322 | 1.82 | -0.357 | -0.0315
